High-throughput results (PubChem)
An excerpt weighted towards active compounds, which were near 1.6% of everything screened.
PKA-R2B activ: PKA-R2B complex activation; P22694+P31323; PKA-R2B holoenzyme dissociation, Cy5-IP20 fluorescence polarization; R2B truncated from residue 108, S112A mutant; 0% DMSO only, 100% 113 µM cGMP; actives 0.079% (n = 340,000); activation, % at 11.4 µM;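 active = activation above a cutoff set at the mean over all compounds plus 3 SD, cut at about 18% in these data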;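 also: higher means more holoenzyme dissociation and a rise in polarization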
Target sequence (P31323 whole entry, looked up, other chains not shown, the tested form may be a part): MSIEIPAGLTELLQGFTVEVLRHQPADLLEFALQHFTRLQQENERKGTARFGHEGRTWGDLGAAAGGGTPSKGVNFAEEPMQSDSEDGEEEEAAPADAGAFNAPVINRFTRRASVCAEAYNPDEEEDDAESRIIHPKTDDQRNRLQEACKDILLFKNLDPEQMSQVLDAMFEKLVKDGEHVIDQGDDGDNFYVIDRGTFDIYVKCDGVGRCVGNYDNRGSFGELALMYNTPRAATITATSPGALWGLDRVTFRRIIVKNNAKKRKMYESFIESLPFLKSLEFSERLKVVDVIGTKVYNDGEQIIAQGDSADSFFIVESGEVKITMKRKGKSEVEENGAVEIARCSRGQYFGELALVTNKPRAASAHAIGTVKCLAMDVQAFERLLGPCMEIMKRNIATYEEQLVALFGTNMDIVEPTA
CendR NRP1 mod: NRP-1/CendR interaction modulation | O14786 | FAM-RPARPAR peptide binding to NRP-1, fluorescence polarization | AID 602438 | actives 0.85% (n = 360,000) | inhibition, % at 25 µM;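 active = inhibition or corrected inhibition above about 18%, plus a signal ratio from 0.5 to 1.5, limit read from the data, passing the limit was not always enough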
VLA-4 inh: inhibition in a human VLA-4 binding assay; P13612; VLA-4 expressing cells, ligand binding flow cytometry; inhibition, % (about 7 µM as worked out from the volumes in the protocol); actives 0.2% (n = 330,000); AID 2557
ATG4B inh: inhibitors of human ATG4B cysteine protease. Q9Y4P1. ATG4B cleavage of LC3-PLA2, NBD-HPC fluorescence, 1 h. inhibition, % at 8.33 µM. actives 0.51% (n = 340,000); in the data active = inhibition above about 40%
PKA-R1A activ: activators of PKA-R1A complex. PKA-R1A dissociation, Cy5-IP20 fluorescence polarization; scaled: DMSO 0%, 113 µM cGMP 100%. activation, % at 11.4 µM. actives 0.083% (n = 340,000). AID 504707;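 active = percent activation above the mean of all tested compounds plus 3 SD, cut at about 19% in these data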;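 also: higher means more PKAc released from R1A so a rise in polarization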
PLA2 counter: PLA2 (human) inhibition in ATG4B counter-screen; shares compounds with ATG4B inh; purified PLA2, NBD-C6-HPC fluorescence, 45 min; actives 66% (n = 1,600); inhibition, % at 8.33 µM; AID 588402
R2B FP artifact: fluorescence polarization artifact in PKA-R2B activator counter-screen. FP artifact counterscreen. shares compounds with PKA-R2B activ. activation, % at 11.4 µM. actives 6% (n = 270); in the data active = activation above about 20%;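 also: Cy5 labelled IP20 peptide probe with compound but no PKA protein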
PKA-R2B confirm: confirmation of human PKA-R2B complex activators; actives 9% (n = 270); shares compounds with PKA-R2B activ; activation, % at 11.4 µM; fluorescence polarization, activation; in the data active = activation above about 19%
Target sequence (P31323 whole entry, looked up): as the sequence (P31323 whole entry, looked up, other chains not shown, the tested form may be a part) above
R1A FP artifact: counter-screen for PKA-R1A activators: fluorescence polarization artifacts | shares compounds with PKA-R1A activ | Cy5-IP20 peptide alone, fluorescence polarization artifact counterscreen | activation, % at 11.4 µM | actives 7% (n = 280) | AID 504799;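 active = mean activation over triplicate runs exceeds the adjusted cutoff derived for the parent primary screen, cut at about 19% in these data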;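 also: no PKA protein present so any polarization rise reflects compound interference; higher means stronger polarization artifact and likely false positive in parent screen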
PKA-R1A act conf: confirmation of PKA-R1A complex activators. shares compounds with PKA-R1A activ. Cy5-IP20 fluorescence polarization, PKA-R1A holoenzyme dissociation. activation, % at 11.4 µM. actives 9% (n = 280). AID 504800;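 active = mean activation over replicate wells exceeds the adjusted hit threshold taken from the earlier primary screen, cut at about 20% in these data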
Numbers stand for hits; 0 = inactive; - = no result given; ! = repeats disagree. Rule as the data show it, unless noted: active = inhibition above about 50%; inactive = the rest.

SMILES | PKA-R2B activ | CendR NRP1 mod | VLA-4 inh | ATG4B inh | PKA-R1A activ | R2B FP artifact | PKA-R2B confirm | others
COc1ccc(CN(CCc2c[nH]c3ccccc23)Cc2ccc(OC)cc2)cc1 | 0 | 0 | - | 0 | 0 | - | -
C=C1C(C)C2C(Cc3ccccc3)NC(=O)C23OC(=O)/C=C/C(O)CCCC(C)C/C=C/C3C1O (configuration not stated) | 0 | 0 | - | 0 | 0 | - | -
Cc1ccc(/C=C2/C(=O)NC(=O)N(CCc3ccc(F)cc3)C2=O)o1 | 24.2 | 0 | 0 | 0 | 0 | 0 | 0
CC(Cc1ccccc1)N(C)CC1C(=O)C2CCC1C2 (configuration not stated) | 0 | 0 | - | 0 | 0 | - | -
C1CCC(NC2CCCCC2)CC1 | 0 | 0 | 0 | 0 | 0 | - | -
C#CCN(C)C(C)Cc1ccccc1 (configuration not stated) | 18.8 | 0 | 0 | 0 | 0 | 0 | 0
O=C(O)c1cccc2c1NC(C(=O)O)C1CC(Sc3ccccc3[N+](=O)[O-])C(Cl)C21 (configuration not stated) | 21.5 | 0 | 0 | 0 | 0 | 24.0 | 0
CCOP(=O)(OCC)C(NC(=O)c1ccccc1Cl)=C(Cl)Cl | 18.5 | 0 | 0 | 0 | 0 | 0 | 0
CN1C(=O)NC(=O)C2(CCCC2)C1=O | 0 | 0 | - | 0 | 0 | - | -
CN(CC(=O)Nc1ccccc1-c1ccccc1)C1CCCCC1 | 0 | 0 | 0 | 73.2 | 0 | - | - | PLA2 counter=78.9
O=C1NC(=S)NC(=O)C1=Cc1cccn1-c1ccc(O)cc1 | 0 | 0 | - | 0 | 21.2 | - | - | R1A FP artifact=0;PKA-R1A act conf=0
O=C1c2ccccc2-n2nnc(-c3ccccc3)c2C2c3ccccc3CCN12 (configuration not stated) | - | 0 | - | - | - | - | -
COc1ccc(-n2c(/C=C/c3ccc(O)cc3)nc3ccccc3c2=O)cc1 | 0 | 0 | 0 | 0 | 0 | - | -
CCCn1cc(CN2CCCC(C(=O)c3cccc(OC)c3)C2)c(C)n1 (configuration not stated) | 21.1 | 0 | 0 | 0 | 0 | 0 | 0
Oc1ccc2c3c1O[C@H]1[C@@H](O)CC[C@@]4(O)[C@@H](C2)N(CC2CCC2)CC[C@]314 | 18.7! | 0 | 0 | 0 | 0 | 0 | 0
N#CCCn1cc(C=C2C(=O)NC(=O)NC2=O)c(-c2ccccc2)n1 | 19.1 | 0 | 0 | 0 | 0 | 0 | 0
COC(=O)C1=C(c2ccc(F)cc2OCc2ccccc2)C[C@@H]2CC[C@H]1N2C(=O)NCCOc1ccccc1Cl | 0 | 0 | 0 | 0 | 0 | - | -
COC(=O)C1=C(c2ccc(OC(F)(F)F)cc2)C[C@@H]2CC[C@H]1N2C(=O)NC1CCCCC1 | 0 | 0 | 0 | 0 | 0 | - | -
Cc1[nH]c2ccc(OC(F)(F)F)cc2c1CCNCc1cccc([N+](=O)[O-])c1 | 0 | 0 | 0 | 0 | 0 | - | -
